Several values for one entry are separate records, joined by “and”; a condition that tells them apart may be missing. Equal values may be shown once. Unmarked numbers belong to inactive results. How the calls were made is not given here.
system: Aerobactin synthetase IucA (Klebsiella pneumoniae, hypervirulent); test: IucA enzyme inhibition, biochemical, LOPAC library, absorbance readout (AID 1346212); settings: IucA enzyme assay, absorbance (OD) readout; stronger effect = lower value;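 tested at 8 µM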;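 further: 100% = no compound wells and 0% = no enzyme wells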

Question: For `Nc1ncnc2n[nH]c(Nc3ccc(F)cc3)c12`, which remaining activity is on record?
Answer: The remaining activity was 101%.

Question: For `CCCCC#Cc1nc(N)c2ncn([C@@H]3O[C@H](C(=O)NCC)[C@@H](O)[C@H]3O)c2n1`, which remaining activity is on record?
Answer: Its remaining activity is 96.4%.

Question: `COc1cc2c(cc1OC)[C@@H](c1ccccc1)CN(C)CC2` was tested. Which remaining activity did it give?
Answer: Its remaining activity is 102%.

Question: With `CC1CNCCN1S(=O)(=O)c1cccc2cnccc12` (centres undefined) as the compound, how does the remaining activity read?
Answer: The remaining activity was 95.7%.

Question: For `CC1CN(S(=O)(=O)c2cccc3cnccc23)CCN1` (centres undefined), which remaining activity is on record?
Answer: The remaining activity was 102%.

Question: Which remaining activity does the source give for `C=C[C@H]1CN2CC[C@H]1C[C@H]2[C@H](O)c1ccnc2ccc(OC)cc12` here?
Answer: Its remaining activity is 110%.

Question: For `COC(=O)[C@H](NC(=O)c1cc(-c2ccccc2)nc2ccccc12)c1ccccc1`, which remaining activity is on record?
Answer: The remaining activity was 97.3%.

Question: Which remaining activity does the source give for `C[C@H]1C[C@H]2[C@@H]3CCC4=CC(=O)C=C[C@]4(C)[C@@]3(Cl)[C@@H](O)C[C@]2(C)[C@@]1(O)C(=O)CO` here?
Answer: Its remaining activity is 107%.

Question: Which remaining activity does the source give for `COc1ccc2c(c1)CC[C@@H]1[C@@H]2CC[C@]2(C)[C@@H](NCCCCCCN3C(=O)C=CC3=O)CC[C@@H]12` here?
Answer: Its remaining activity is 111%.

Question: With `Nc1nc(Cl)nc2c1ncn2[C@@H]1O[C@H](COP(=O)(O)OP(=O)(O)OP(=O)(O)O)[C@H](O)C1O` (some centres undefined) as the compound, how does the remaining activity read?
Answer: The remaining activity was 104%.

Question: With `Nc1ccc(-c2nc3ccc(-c4nc5ccc(N)cc5[nH]4)cc3[nH]2)cc1` as the compound, how does the remaining activity read?
Answer: The remaining activity was 114%.

Question: With `NCC(O)(CS(=O)(=O)O)c1ccc(Cl)cc1` (centres undefined) as the compound, how does the remaining activity read?
Answer: The remaining activity was 103%.

Question: For `Nc1ccc(CCNc2ncnc3c2ncn3C2OC(CO)C(O)C2O)cc1` (centres undefined), which remaining activity is on record?
Answer: Its remaining activity is 124%.

Question: With `NCCCNCCCCNCCCN` as the compound, how does the remaining activity read?
Answer: Its remaining activity is 108%.

Question: `O=C(O)CN(CCOCCOCCN(CC(=O)O)CC(=O)O)CC(=O)O` was tested. Which remaining activity did it give?
Answer: Its remaining activity is 88.2%.

Question: Which remaining activity does the source give for `NC(=O)CNCCC(c1ccccc1)c1ccccc1` here?
Answer: Its remaining activity is 118%.

Question: `N#C/C(=C\c1ccc(O)c(O)c1)C(=O)Nc1ccccc1` was tested. Which remaining activity did it give?
Answer: Its remaining activity is 103%.

Question: `N#C/C(=C\c1c[nH]c2ccccc12)C(=O)c1ccc(O)c(O)c1` was tested. Which remaining activity did it give?
Answer: Its remaining activity is 97.5%.

Question: `Nc1nc(Nc2ccccc2)nc2c1ncn2[C@@H]1O[C@H](CO)[C@@H](O)[C@H]1O` was tested. Which remaining activity did it give?
Answer: The remaining activity was 106%.

Question: Which remaining activity does the source give for `C[C@@](Cc1ccc(O)c(O)c1)(NN)C(=O)O` here?
Answer: The remaining activity was 81.8%.

Question: With `CC[C@@H]1Cc2cc(O)ccc2C2=C1c1ccc(O)cc1C[C@H]2CC` as the compound, how does the remaining activity read?
Answer: The remaining activity was 89.7%.

Question: For `Cc1ccc(=O)n(-c2ccccc2)c1`, which remaining activity is on record?
Answer: Its remaining activity is 120%.

Question: With `CC(C)NC[C@H](O)c1ccc(O)c(O)c1` as the compound, how does the remaining activity read?
Answer: Its remaining activity is 108% and 104%.

Question: How did the remaining activity turn out when `Cc1cn([C@H]2C=C[C@@H](CO)O2)c(=O)[nH]c1=O` was run?
Answer: The remaining activity was 106%.
